Source: PubChem BioAssay
This is a sample that favours compounds with a hit; in the whole collection about 1.8% have one here.
AT treatment – candidate therapy for ataxia-telangiectasia; actives 0.19% (n = 320,000); Potency, µM (doses to about 57.5 µM), without a hit: at the top dose activation, hits mostly activators; F2112 A-T fibroblasts, KAP-1 phosphorylation AlphaLISA; neocarzinostatin DNA damage 30 min before lysis; also: potency is read from the fitted curve at half-maximal effect; % of control where 0% means no effect; nearly all actives have a fitted effect of over 45% in size
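ATM-like activity read as KAP-1 phosphorylation via AlphaLISA donor/acceptor antibody pairs after lysis and 6 hr at 25C. Cells were ATM-null patient fibroblasts (F2112, hTERT), dosed 60 min, then exposed to the DSB inducer NCS for 30 min.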
hERG WT inh – KCNH2 (human, wildtype) channel inhibition | actives 0.37% (n = 340,000) | activity change, % at 1.84 µM | AID 720551 | Q12809 | U2OS, BacMam KCNH2, thallium flux FluxOr; hits give low values;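 active = maximum activity change below -70%; inconclusive = maximum activity change between -70% and -50%; inactive = maximum activity change above -50%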; also: % is scaled to controls: 0 for no effect and ±100 for the full control effect
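U2OS cells transduced with wild-type KCNH2 virus are loaded with FluxOr dye for 45 min, and thallium flux is measured in kinetic reads before and after stimulation buffer. Rate constants are normalized to DMSO controls.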
12-LOX inh – inhibitors of human 12S-lipoxygenase ALOX12; purified 12hLO, xylenol orange hydroperoxide absorbance; actives 1.1% (n = 580,000); Potency, µM (doses to about 108 µM), inactives show at the highest dose activity change, negative = inhibition, actives largely listed as inhibitors; also: potency is read from the fitted curve at half-maximal effect; % is scaled to controls: 0 for no effect and ±100 for the full control effect
Target sequence (P18054 whole entry, looked up): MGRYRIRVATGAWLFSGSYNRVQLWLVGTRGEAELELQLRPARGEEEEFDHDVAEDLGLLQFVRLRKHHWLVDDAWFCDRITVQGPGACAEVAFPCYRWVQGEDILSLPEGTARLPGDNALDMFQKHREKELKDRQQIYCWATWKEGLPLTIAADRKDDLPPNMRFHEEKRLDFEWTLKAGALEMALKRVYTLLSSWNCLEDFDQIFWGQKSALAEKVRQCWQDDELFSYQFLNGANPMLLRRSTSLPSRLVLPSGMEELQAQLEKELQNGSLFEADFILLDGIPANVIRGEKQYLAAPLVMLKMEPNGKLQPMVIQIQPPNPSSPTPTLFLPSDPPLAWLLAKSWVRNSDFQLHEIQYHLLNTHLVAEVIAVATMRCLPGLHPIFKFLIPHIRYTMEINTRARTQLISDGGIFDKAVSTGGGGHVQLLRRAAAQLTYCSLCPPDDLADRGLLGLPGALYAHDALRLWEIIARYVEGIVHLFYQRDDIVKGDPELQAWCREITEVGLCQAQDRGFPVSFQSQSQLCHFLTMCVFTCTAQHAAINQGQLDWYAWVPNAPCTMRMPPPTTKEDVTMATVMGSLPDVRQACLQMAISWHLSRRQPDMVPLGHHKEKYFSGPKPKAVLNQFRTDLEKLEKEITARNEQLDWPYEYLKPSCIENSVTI
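Hydroperoxide product was detected by ferrous iron/xylenol orange as the 573 to 405 nm absorbance ratio. Arachidonic acid at 40 uM (final) was turned over for 30 min at room temperature by 150 nM human 12hLO, pH 7.0 Hepes buffer, after 15 min compound preincubation.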
KCNH2 3.1 inh – blocks the human KCNH2 3.1 channel isoform | U2OS KCNH2 3.1, thallium flux FluxOr; hits give low values | activity change, % (tested at about 1.8 µM) | actives 0.95% (n = 340,000);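 active = maximum activity change below -70%; inconclusive = maximum activity change from -70% to -50%; inactive = maximum activity change above -50%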;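 also: thallium influx rate constant from kinetic fluorescence after stimulation buffer; % is scaled to controls: 0 for no effect and ±100 for the full control effect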
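Kinetic fluorescence (2 min after stimulation buffer) measures Tl+ influx through KCNH2 3.1 expressed by viral transduction in U2OS cells; the rate constant is normalized against DMSO controls serving as positive and negative references.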
Active calls of the source: *; ? = inconclusive; · = no result given; ! = not active in a repeat; [ ] = another dose, or the depositor's remark. Unless noted, calls follow the shape of the dose curve; as a rule, active = well fitted curve in the direction sought with a large enough effect; inconclusive = small, poorly fitted or top-dose-only effect, or another doubt; inactive = no such curve, though single readings can be large; an effect the other way counts as inactive or inconclusive.

SMILES	AT treatment	hERG WT inh	12-LOX inh	KCNH2 3.1 inh
COC(=O)[C@H](CC(C)C)N1Cc2cc(OC)cc(OC)c2-c2ccccc2S1(=O)=O	-3.5%[11.5 µM]	-3.8	25.1µM*	-14.2
N#Cc1ccccc1S(=O)(=O)N1CCN(C(=O)C2CC(=O)N(c3ccc4c(c3)OCCO4)C2)CC1 (centres undefined)	7.7%	-9.5	23.4%	-74.6*
CC(C)c1ccc(Cn2ccc3c4c(N)nc(NC5CC5)nc4ccc32)cc1	·	·	21.7µM*!	·
O=C(NCC1CCCO1)C(=O)N/N=C/c1cc(Cl)ccc1O (centres undefined)	-1.4%	-0.5	1.6%	2.1
Cc1ccc(C(Nc2ccccn2)c2ccc3cccnc3c2O)cc1 (centres undefined)	·	·	17.8µM*	·
COc1ccc(CN2CCCC(C(=O)N(C)Cc3ccccc3)C2)cc1OC (centres undefined)	0.9%	-9.0	?	-75.1*
COc1ccc(C(=O)N2CCN(c3ccc(NC(=O)Cc4ccccc4)cc3)CC2)cc1	6.4%	-24.6	-5.2%	-83.4*
Cc1nc2ccc(NC(=O)c3ccc4c(c3)NC(=O)CS4)cc2s1	·	·	17.0%	·
O=C1c2ccccc2C(=O)c2c(O)ccc(O)c21	·	·	-6.7%	·
CC1(C)Nc2ccc(O)cc2-c2c1ssc2=S	-3.7%	1.6	44.7µM*	-5.6
COc1ccc(CC(=O)N2CCC(c3n[nH]c(=O)n3Cc3ccc(OC)cc3)CC2)cc1	·	·	-20.5%	·
CN(Cc1ccccc1)C(=O)C1CCN(Cc2cccc3ccccc23)CC1	·	·	1.26µM*	·
CCCC1(C)NC(=O)N(Cc2coc(-c3cccs3)n2)C1=O (centres undefined)	·	·	-23.0%	·
CCOC(=O)C1(Cc2ccccc2C(F)(F)F)CCN(C(C)CSC)CC1 (centres undefined)	7.0%	3.2	38.8%	-21.5
Cn1c(CCN2CCCCC2)nc2cc(NS(=O)(=O)c3ccc(F)cc3)ccc21	13.9%	-45.3	-15.2%	-89.4*
C[C@@H](NC(=O)C1CCCC1)c1onc(-c2ccc(F)cc2)c1C(=O)O	·	·	4.8%[176 µM]	·
O=C(NC12CC3CC(CC(C3)C1)C2)c1ccccc1	-2.2%	-9.1	4.1%	0.4
COc1cccc(-c2nccc(-n3ccnc3)n2)c1	·	·	-14.4%	·
COc1ccc(C2C(C(=O)C(C)(C)C)=C(O)C(=O)N2Cc2ccccc2)cc1 (centres undefined)	-6.4%	-4.8	-25.1%	-20.6
COc1ccccc1CNC(=O)c1cccc(N(C)C)c1	-1.1%	9.7	1.78µM*	-12.3
O=C(COC(=O)c1ccccc1C(=O)c1ccc(Cl)cc1)NCCc1ccccc1	16.3%	-10.2	-8.5%	-72.3*
CCn1c(COc2ccccc2)nnc1SCC(=O)NC1CCCCC1	-2.7%	-176.0*	10.8%	-5.0
Cc1ccc(CN2CCN(CCCn3cnc4c(OCc5ccccc5)ncnc43)CC2)cc1	·	-127.0*	?	-96.7*
COc1ccc(CN2C(=O)C(n3ccc4ccccc43)c3cc(OC(F)(F)F)ccc32)cc1 (centres undefined)	·	·	39.8µM*	·
Cc1cccc(-n2c(=S)[nH]c3sc4c(c3c2=O)CCc2ccccc2-4)c1	-3.4%	1.3	15.8µM*	4.4
SMILES	AT treatment	hERG WT inh	12-LOX inh	KCNH2 3.1 inh
CCC(CC)NC(=O)C1CCc2nc(N3CCN(C(=O)C(C)C)CC3)sc2C1 (centres undefined)	·	·	35.5µM*	·
CCC(=O)N1N=C(c2ccc(NS(C)(=O)=O)cc2)CC1c1ccc(F)cc1 (centres undefined)	·	·	-5.7%	·
COc1ccc(C(CC(=O)c2ccc(C)cc2)Sc2ccccc2N)cc1 (centres undefined)	·	12.6	50.1µM*	6.4
CCC1CN(C(=O)CCc2ncc(-c3ccc(Cl)cc3)o2)CCO1 (centres undefined)	·	·	42.5%	·
Cc1ccccc1-c1cncnc1NCCN1CCOCC1	·	·	-24.0%	·
COc1ccccc1CN1CCCn2nc(C)c(-c3ccccc3C(N)=O)c21	·	·	-2.6%[176 µM]	·
COc1cc(OC)c(C=NNC(=S)NC23CC4CC(CC(C4)C2)C3)c(OC)c1	·	-40.8	12.6µM*	-29.1
COc1ccc(C(=O)NC(=S)NNC(=O)c2ccccc2C)cc1	·	-1.7	44.7µM*	-8.3
CC1(C)NC(=O)N(CC(O)CN2C(=O)NC(C)(C)C2=O)C1=O	-2.3%	-1.1	-0.8%	-4.5
CCCC(=O)N1CCN(c2ccc(NC(=O)c3ccc(OCC)c([N+](=O)[O-])c3)cc2)CC1	-4.6%	11.0	-13.3%	-30.6
CC(=O)C1=CCC(c2ccc(C)o2)N(S(=O)(=O)c2ccc(C)cc2)C1 (centres undefined)	·	·	10µM*	·
c1ccc(CN2CCN(c3nc(NCc4ccco4)c4ccccc4n3)CC2)cc1	6.3%	-48.3	39.8µM*	-108.4*
N=C1SCC(=O)N1c1ccccc1Cl	-8.3%	-20.5	2.6%	7.0
O=CN(/C=C1\Sc2ccccc2C1=O)Cc1ccccc1	-1.4%	-6.2	-15.8%	7.9
COc1ccc(CC(=O)NC(C)C2CC3CCC2C3)cc1OC (centres undefined)	·	·	-6.0%	·
CCOc1ccc2c(c1)cc(C(=O)NCc1ccc(C)cc1)n2C	·	·	34.9%	·
